About 83,000 compounds went through this panel and 20% of them were active in at least one assay; those are over-represented in the sample as a whole.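 Cell lines were cultured in 96-well plates, exposed to a single compound concentration, and assessed for percent growth 48 hours later.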 Values without a mark were called inactive. Calls of active or inactive are those of the source.
Each compound was assayed on SW-620 colon (assay: NCI-60 one-dose screen, 48 h (100 = growth as untreated, 0 = no growth, -100 = all killed)). Conditions: 10 µM unless noted.
Description: Growth inhibition of the SW-620 human tumor cell line is measured as a screen for anti-cancer activity. Cells are grown in 96 well plates and exposed to the test compound for 48 hours. Compounds are tested at a single concentration, which is 10^-5 M for most compounds. The reported endpoint is percent growth (GI% or GIPRCNT), where numbers from 0 - 100% represent growth inhibition, and numbers from -100% - 0 represent cell death. For example, a value of 40 represents 60% growth inhibition. A value of 0 means no net growth occurred over the course of the experiment. A value of -40 indicates 40% of cells at the beginning of the experiment died by the end of the experiment. A value of -100 means all cells are dead at the end of the experiment.
NCI-60 Human Tumor Cell Lines Screen was performed using the standard one-dose NCI protocol, which is described in more detail at https://dtp.cancer.gov/discovery_development/nci-60/default.htm.
Compounds with GIPRCNT values below 10 were considered active. Activity score was based on GIPRCNT using the following formula: […]
Score is 0 for GIPRCNT values of 100 or above, 50 for GIPRCNT values of 0, and 100 for GIPRCNT values of -100.

| SMILES | growth |
| --- | --- |
| CCOC(=O)c1sc2nc(-c3cc4ccccc4o3)cc(-c3ccc(Cl)cc3)c2c1N | 96.8% |
| NS(=O)(=O)c1ccc(N2N=C(c3cccs3)CC2c2ccccc2O)cc1 (stereo not given) | 19.3% |
| O=C(Nc1ccc(Oc2ccc(NC(=O)Nc3ccccc3Cl)cc2)cc1)Nc1ccccc1Cl | 51.7% |
| COc1cc(Cn2c(-c3ccccc3)cc3c2-c2oncc2CC3)cc(OC)c1OC | 24.3% |
| Nc1n[nH]c2ccc([C@@H]3Nc4c(F)cc5[nH]ncc5c4[C@H]4C5CCC(C5)[C@@H]34)cc12 (stereo not given in full) | 21.8% |
| O=C(C=P(c1ccccc1)(c1ccccc1)c1ccccc1)CCl | -50.7% (active) |
| CCN(CC)CCCC(C)Nc1cnc(C(=O)Nc2cc(C)cc3cccnc23)cn1 (stereo not given) | 75.3% |
| CCOC(=O)c1ccc(N(CCC(=O)O)C(C)=O)cc1 | 106% |
| Oc1[nH]c2ccccc2c1/C=c1/ccc2c(c1)N=C(c1ccc(C(F)(F)F)cc1)N=2 | 63.7% |
| CCCCCCCCCCCCCCCc1cc(O)ccc1[N+](=O)[O-] | 93.1% |
| COc1cc(C2C=C(C)N=C3SC=NN32)cc(OC)c1OC (stereo not given) | 105% |
| COc1ccc(Nc2ncccc2C(=O)NCc2cn(Cc3cc(OC)cc(OC)c3)nn2)cc1 | 105% |
| C#CC[C@@H]1C[C@]2(C)[C@H]3CC=C4[C@H]5CC(C)(C)CC[C@]5(C(=O)NCCCCN)CC[C@@]4(C)[C@]3(C)CC[C@H]2C(C)(C)[C@H]1OC(C)=O | -23.9% (active) |
| Nc1ccc(N(O)/C=C2\C=CC=CC2=O)cc1N | 105% |
| Cc1ccc(CSCc2ccc(C(=O)NC3CC3)o2)cc1 | 66.2% |
| C/C(=N\OC(=O)Nc1cccc(Cl)c1)c1ccccc1 | 95.3% |
| CNC(=O)c1ccccc1Sc1ccc2c(/C=C/c3ccccn3)n[nH]c2c1 | 17.8% |
| O=C(Nc1cccc(Cl)c1)Nc1cc(C(F)(F)F)ccc1Cl | -16.1% (active) |
| COc1ccc(NC(=O)/C=C/c2ccc(Cl)c(Cl)c2)cn1 | 104% |
| Brc1cccc(-n2ncc3c(Nc4ccc(-c5nnc(-c6ccccc6)o5)cc4)ncnc32)c1 | 99.5% |

| SMILES | growth |
| --- | --- |
| COc1ccc(/C(=C\c2cc(OC)c(OC)c(OC)c2)C(=O)N2CCNCC2)cc1 | 97.6% |
| COc1ccc(C2=Nn3c(nnc3-c3ccc(Cl)cc3N)SC2)cc1 | 108% |
| CCOC(=O)C(Nc1ccccc1)C(=O)OCC | 111% |
| CCN(CC)CCCC(C)Nc1cnc(C(=O)Nc2cccc3ccc(OC)nc23)cn1 (stereo not given) | 2.12% (active) |
| COCCOCCOCc1n(Cc2ccc3ccccc3n2)c2ccccc2[n+]1Cc1ccc2ccccc2c1 | 12.4% |
| CN=C1C=C/C(=N/N=c2/ccn(O)cc2C)C=C1C | 98.5% |
| CCN(CC)CCCNc1cccc2c(C)cc(OC)nc12 | 102% |
| Cc1ccc(NC(=O)c2[nH]c(SCCN(C)C)nc2-c2ccc(F)cc2)cc1C#Cc1cnc2cccnn12 | 0.0547% (active) |
| CCSc1ccc([C@@H]2[C@@H](N)C(=O)N2c2cc(OC)c(OC)c(OC)c2)cc1 | 25.8% |
| Cc1n(Cc2ccc3ccccc3n2)cc[n+]1Cc1ccc2ccccc2n1 | 90.4% |
| N=C(N)c1ccc(-c2ccc(-c3cc(Cl)cc(Cl)c3)o2)nc1 | -82.7% (active) |
| COc1ccc(-c2nc(-c3ccccc3OCc3ccccc3OC)nc(C)c2C(C)=O)cc1 | 67.5% |
| COC(=O)C(CCC(=O)CCl)N1C(=O)c2ccccc2C1=O (stereo not given) | 32.9% |
| C#CC[C@@H]1C[C@]2(C)[C@H]3CC[C@@H]4[C@H]5C(C(=C)C)CC[C@]5(C(=O)NCCCCCCCCN)CC[C@@]4(C)[C@]3(C)CC[C@H]2C(C)(C)[C@H]1OC(C)=O (stereo not given in full) | -2.59% (active) |
| Clc1ccc2c(c1)-n1cccc1C(c1ccc3ccccc3c1)=NC2 | 88% |
| Cn1nc(C(F)(F)F)cc1-c1c[nH]c(OCc2ccc(Cl)cc2)c(-c2ccc(Cl)c(C(F)(F)F)c2)c1=O | 12.6% |
| COc1c(C(=O)/C=C/c2ccc(C)o2)c(O)cc2occc12 | 32.1% |
| COc1cc2c(cc1OC)C(=O)OC2 | 104% |
| C[C@@H](C[C@H](CC1CC1)c1ccccc1)c1ccc2ccccc2c1 | 93.6% |
| C=C(C)C1CCC2(C(=O)O)CCC3(C)C(CCC4C5(C)CCC(O)C(C)(C)C5CCC43C)C12 (stereo not given) | 19.6% |

Reference: PubChem BioAssay (NCI)
